AmpC no deterg = inhibitors of E. coli AmpC beta-lactamase without detergent; 0.52% of 330,000 active; Potency, µM (highest dose often 57.1 µM), most hits filed as inhibitors; P00811; AmpC nitrocefin hydrolysis, absorbance 480 nm, 0.0001% Triton; also: nearly all actives have a fitted effect of over 20% in size
Target sequence (P00811 whole entry, looked up): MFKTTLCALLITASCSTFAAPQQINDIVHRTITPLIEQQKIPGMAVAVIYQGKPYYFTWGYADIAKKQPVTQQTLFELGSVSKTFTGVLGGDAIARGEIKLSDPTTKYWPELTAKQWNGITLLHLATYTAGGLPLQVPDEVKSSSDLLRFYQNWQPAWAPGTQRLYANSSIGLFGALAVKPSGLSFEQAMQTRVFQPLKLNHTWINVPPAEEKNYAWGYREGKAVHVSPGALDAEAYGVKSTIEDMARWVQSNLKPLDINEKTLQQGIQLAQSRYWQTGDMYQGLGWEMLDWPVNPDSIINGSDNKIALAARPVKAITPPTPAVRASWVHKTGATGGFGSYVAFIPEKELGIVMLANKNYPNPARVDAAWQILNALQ
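20 mM phosphate pH 7.0 + 0.01% (detergent screen) or 0.0001% Triton X-100; 5.3 nM AmpC reagent; cpd preinc 15 min RT; nitrocefin (800 uM stock) to start; A480 q20 s × 4 min; Activity was normalised to no-enzyme and no-compound control wells.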
AmpC inh detg = AmpC beta-lactamase inhibition with detergent present | AmpC hydrolysis of nitrocefin, absorbance 480 nm, 0.01% Triton | P00811 | AID 485294 | Potency, µM (titrated, usually from 114 µM), most hits filed as inhibitors | 0.041% of 370,000 active; also: nearly all actives have a fitted effect of over 25% in size
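20 mM phosphate pH 7.0 + 0.01% (detergent screen) or 0.0001% Triton X-100; 5.3 nM AmpC reagent; cpd preinc 15 min RT; nitrocefin (800 uM stock) to start; A480 q20 s × 4 min; Activity was normalised to no-enzyme and no-compound control wells.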
Shiga inhibitor = Shiga toxin inhibition; Vero cells, Shiga toxin protein synthesis inhibition reporter; inhibition, % at 38.7 µM; 9.2% of 290,000 active; AID 2315; in the data active = inhibition mostly above about 28%, no sharp cut-off; inactive = mostly below about 43%
Cycloheximide cs = counter-screen for Shiga toxin inhibitors: cycloheximide protein synthesis inhibition. cell reporter, cycloheximide protein synthesis inhibition counterscreen. max response, %. 12% of 300,000 active; in the data active = max response mostly above about 13%, no sharp cut-off; inactive = mostly below about 14%; also: read at 38.3 µM for the half of the compounds with a filed dose
NS1 inh = inhibitors of influenza NS1 protein function | 0.4% of 270,000 active | Potency, µM (top dose mostly 46.1 µM); calls by dose curve; also: actives are rising curves; nearly all actives have a fitted effect of over 50% in size
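Recovery from NS1-induced slow growth read by OD600 in budding yeast switched to galactose assay medium (pH 6.0, -URA) at 1:100 dilution. Compound 23 nl per well; the matching strain lacking NS1 serves as control.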
Numbers stand for hits; – = inactive; ? = inconclusive; · = no result shown; + = active, no number; [ ] = dose if it differs, or a comment. Only a selection was taken, and hits are over-represented in it overall. Unless noted, calls follow the shape of the dose curve; as a rule, active = well fitted curve in the direction sought with a large enough effect; inconclusive = small, poorly fitted or top-dose-only effect, or another doubt; inactive = no such curve, though single readings can be large; an effect the other way counts as inactive or inconclusive.

SMILES	AmpC no deterg	AmpC inh detg	Shiga inhibitor	Cycloheximide cs	NS1 inh
Cc1ccc(C)c(NC(=O)/C(C#N)=C/c2ccc(C(C)C)cc2)c1	·	–	·	·	·
COC(=O)C(C(=O)OC)c1ccc(NC(=O)c2cccc(Cl)c2)cc1	–	–	–	–	–
COC(=O)c1cccc(COC(=O)c2ccc(CS(=O)(=O)c3ccc(C)cc3)cc2)c1	–	–	–	–	–
O=C(Cc1n[nH]c(=O)c2ccccc12)Nc1cc(Cl)ccc1-n1cncn1	–	?	·	·	·
COc1ccc(C2CC(c3ccc(OC)cc3OC(C)=O)=NN2C(=O)c2ccccc2)cc1 (configuration not stated)	–	–	–	14	–
COc1ccc(Nc2nc(N)nc(CSC(=S)N3CCOCC3)n2)cc1	–	–	67.4	39.1	–
COc1ccccc1C(=O)NN=C1CCN(Cc2ccccc2)CC1	–	–	–	–	–
Cc1ccc(CNc2nc(Cl)c(C#N)s2)cc1	–	–	62.1	28.4	–
Cc1cccc(CS(=O)(=O)Cc2ccc(C(=O)NC3CCCCCC3)o2)c1	–	–	–	–	–
Cc1nc(-c2ccc3c(c2)OCCCO3)cs1	–	–	87	45	–
COc1cc(C2=NOC(C(=O)N3CCCc4ccccc43)C2)cc(OC)c1OC (configuration not stated)	–	–	–	–	–
CCOC(=O)C(NCc1ccc2c(c1)OCO2)(NC(=O)c1ccccc1)C(F)(F)F (configuration not stated)	–	–	–	–	–
C=CCn1c(-c2ccc(OC)cc2)nc2nc3ccccc3nc21	–	–	–	37.0	–
O=C(/C=C/c1cccs1)N1CCCCC1	–	–	61.0	39.3	–
O=C(NC1CC2CCCC(C1)N2Cc1ccc(F)cc1)c1ccc(F)cc1 (configuration not stated)	–	–	–	–	–
O=C(NCc1ccccc1Cl)c1ccc2ccccc2n1	–	–	86.3	52.1	–
CCc1nc(N2CCN(C(=O)CCl)CC2)c2c3c(sc2n1)CC(C)CC3 (configuration not stated)	–	–	–	10.9	–
Clc1ccccc1CO/N=C1\CCCc2nonc21	–	–	–	15	–
O=C(CSc1cn(CCNC(=O)c2cccc(C(F)(F)F)c2)c2ccccc12)Nc1ccc2c(c1)OCCO2	·	–	·	·	·
COC(=O)c1cc(NC(=O)Nc2cccc(Cl)c2)ccc1Cl	–	–	–	21.8	–
CCOC(=O)/C=C/c1cc(F)c(S(=O)(=O)N2CCN(S(=O)(=O)c3ccc4c(c3)OCCO4)CC2)cc1F	·	·	–	–	·
Cc1nc(C(F)(F)F)c(C(=O)N/N=C(\N)c2ccccn2)s1	–	–	–	–	·
N#C/C(=C\c1c[nH]c2ccccc12)C(=O)NCC1CCCO1 (configuration not stated)	–	–	54	31	–
CCOc1ccc(NC(=S)NCc2ccc3c(c2)OCO3)cc1	–	–	–	9.1	–
O=C(Nc1cccc(Cl)c1)N1CCSc2ccccc21	·	–	·	·	·
SMILES	AmpC no deterg	AmpC inh detg	Shiga inhibitor	Cycloheximide cs	NS1 inh
N#C/C(=C\c1ccncc1)c1nc2ccccc2[nH]1	–	–	106.2	31.7	·
COC(=O)/C=C/c1cnc2ccccc2c1	–	–	118	36	·
COc1ccc(C2C(C#N)=C(N)OC3=C2C(=O)CC(C)(C)C3)cc1OC (configuration not stated)	–	–	–	–	–
COc1cccc(NC(=O)CCN2C(=O)c3ccccc3S2(=O)=O)c1	–	–	–	14	–
N/C(=N\OC(=O)CCCc1ccccc1)c1ccc([N+](=O)[O-])cc1	–	–	–	–	–
COc1ccccc1OCCCn1cc(C(=O)c2ccco2)c2ccccc21	–	–	143.4	34.6	–
Oc1c(C(c2ccc(Cl)cc2Cl)N2CCCC2)sc2nc(-c3ccco3)nn12 (configuration not stated)	·	–	·	·	·
Cc1cc(C)n(CC(O)COc2ccccc2C)n1 (configuration not stated)	–	–	–	–	–
Cc1ccc(CCSCC(=O)O)cn1	–	–	–	–	–
O=S1(=O)C=C(Sc2nc3ccccc3s2)c2ccccc21	?	–	75.5	76.9	?
Cc1cccc(NS(=O)(=O)c2ccc3[nH]c(=O)ccc3c2)c1C	·	–	·	·	·
N#Cc1c(NC(=O)c2cc([N+](=O)[O-])ccc2N2CCOCC2)sc2c1CCCC2	–	–	+	29.9	–
Cc1cc2c(s1)c1cnn(Cc3c(F)cccc3F)c(=O)c1n2C	·	·	–	–	·
Cc1cc(C(=O)Nc2cccc(C(=O)O)c2)oc1C	–	–	81	38	?
Cc1ccsc1/C=N/NC(=O)C(O)c1ccccc1 (configuration not stated)	–	–	–	9.6	–
CCN1C(=O)[C@H]2[C@@H](c3ccc(-c4ccc(C(C)=O)cc4)c(OC)c3)N[C@@](Cc3ccccc3)(C(=O)OC)[C@H]2C1=O	–	?	·	·	·
COc1ccc(/C=N/OCC(=O)N=Nc2c(O)[nH]c3ccc(Br)cc23)cc1OC	3.2µM	–	–	–	–
COc1cccc(/C=N/N2CCN(Cc3ccccc3)CC2)c1O	–	–	–	24	–
COc1ccc(C(=O)Nc2cc(C)nn2-c2cccc(F)c2)cc1OC	–	–	–	–	–
Cc1c(OCC(=O)NCCN2CCOCC2)ccc2c(-c3ccccc3)cc(=O)oc12	–	–	–	–	–
C(#Cc1ccccc1)Cn1nnc2ccccc21	–	?	49	37	–
COc1ccc(OCc2cnc(Cl)s2)cc1	–	–	60	29	–
COc1cc(OC)cc(C(=O)Nc2ccccc2-c2nc3ccccc3s2)c1	·	–	·	·	·
Nc1nc(-c2ccc3c(c2)NC(=O)CO3)cs1	–	–	–	–	–
Cc1cc(NC(=O)c2cc3ccccc3o2)ccc1NC(=O)c1ccccc1	–	?	–	13	–
SMILES	AmpC no deterg	AmpC inh detg	Shiga inhibitor	Cycloheximide cs	NS1 inh
CC(=O)N1CCCc2cc(S(=O)(=O)N3CCCC(C(=O)Nc4cccc(C)c4)C3)ccc21 (configuration not stated)	–	–	–	–	–
Cc1ccc(C)c(OCc2cc(C(=O)N(C)Cc3ccccn3)no2)c1	–	–	49	29	–
CCc1ccc(N=c2c([N+](=O)[O-])nn(-c3ccc4c(c3)OCCO4)n2O)cc1	–	–	46	34	·
COc1cc(C(=O)Nc2ccc(C)cn2)ccc1OCC(=O)N1CCOCC1	–	–	·	·	·
O=C(NCCc1ccncc1)Nc1ccc(Cl)cc1	–	–	–	–	–
CC(=O)Nc1cccc(NC(=O)Nc2cccc(F)c2)c1	–	–	–	–	–
CC[C@H](C)[C@H](NC(=O)[C@H](C)NC(=O)[C@H](CC(=O)O)NC(=O)[C@H](CO)NC(=O)[C@@H](N)Cc1cnc[nH]1)C(=O)N[C@@H](Cc1ccccc1)C(=O)N[C@H](C(=O)N[C@@H](CCC(N)=O)C(=O)N[C@@H](CCC(N)=O)C(=O)N[C@@H](Cc1ccc(O)cc1)C(=O)N[C@@H](CO)C(=O)N[C@@H](CCCCN)C(=O)N[C@@H](CC(C)C)C(=O)N[C@@H](CC(C)C)C(=O)N[C@@H](C)C(=O)N[C@@H](CCCCN)C(=O)N[C@@H](CC(C)C)C(=O)N[C@@H](C)C(=O)N[C@@H](CC(C)C)C(=O)N[C@@H](CCC(N)=O)C(=O)N[C@@H](CCCCN)C(=O)N[C@@H](Cc1ccc(O)cc1)C(=O)N[C@@H](CC(C)C)C(=O)N[C@@H](C)C(=O)N[C@@H](CO)C(=O)N[C@H](C(=O)N[C@@H](CC(C)C)C(=O)NCC(=O)N[C@@H](CO)C(=O)N[C@@H](CCCNC(=N)N)C(=O)N[C@H](C(=O)N[C@@H](CO)C(=O)N1CCC[C@H]1C(=O)N1CCC[C@H]1C(=O)N1CCC[C@H]1C(N)=O)[C@@H](C)O)[C@@H](C)CC)[C@@H](C)O	·	·	–	–	·
CC1Oc2cc3c(-c4c(O)cc(O)c5c(O)c6c(cc45)OC(C)C(C)C6=O)c(O)cc(O)c3c(O)c2C(=O)C1C (configuration not stated)	22µM	?	–	–	–
Cn1cnnc1SCC(=O)c1ccc2c(c1)OCCO2	–	–	49	–	–
O=C(Nc1cccc(Cl)c1)N1CCN(c2ncccn2)CC1	–	–	–	14	–
